The record followed here is PMC7862700, “An all-to-all approach to the identification of sequence-specific readers for epigenetic DNA modifications on cytosine”.

What all share (test): DAPPL (digital affinity profiling via proximity ligation, sequencing); 10 mM Tris-HCl pH 7.5, 50 mM NaCl, 1 mM DTT, 4% glycerol, room temperature, 30 min; GST-TFs on glutathione beads, 16-mer random dsDNA library, 0.1% formaldehyde crosslink after washing; high values mean tight binding
What all share (settings): protein: recombinant; tags: N-terminal GST; dsDNA, one strand shown

For one assay, the target named is T1, FLI1 (Homo sapiens, UniProt Q01543 1-452).
T1 sequence: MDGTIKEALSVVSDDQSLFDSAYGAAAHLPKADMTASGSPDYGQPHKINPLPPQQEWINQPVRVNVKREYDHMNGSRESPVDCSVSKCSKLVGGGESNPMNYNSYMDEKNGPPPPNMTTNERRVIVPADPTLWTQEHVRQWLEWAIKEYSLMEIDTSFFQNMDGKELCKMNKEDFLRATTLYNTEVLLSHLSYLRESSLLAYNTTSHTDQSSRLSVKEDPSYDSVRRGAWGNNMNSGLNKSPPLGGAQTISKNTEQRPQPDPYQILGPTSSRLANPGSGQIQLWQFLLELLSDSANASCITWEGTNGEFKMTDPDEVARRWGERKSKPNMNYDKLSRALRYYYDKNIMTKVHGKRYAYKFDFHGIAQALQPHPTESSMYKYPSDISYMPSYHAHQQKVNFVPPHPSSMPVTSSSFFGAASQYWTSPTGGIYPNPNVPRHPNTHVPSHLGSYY
Summed up: (§1)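 Each value of binding signal is a hexamer's read frequency for a factor divided by the same hexamer's frequency in the tag-only sample. Barcoded, bead-captured GST fusions of human transcription factors made in yeast were pooled with that sample and incubated with 200 nmole of a random double-stranded 16-mer DNA library in Tris/NaCl/DTT/glycerol buffer at room temperature for 30 min. Washing, 0.1% formaldehyde crosslinking, proximity ligation, PCR and Illumina NextSeq500 sequencing followed.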

Another assay concerns the target T2, ELK1 (Homo sapiens, UniProt P19419 1-428).
T2 sequence: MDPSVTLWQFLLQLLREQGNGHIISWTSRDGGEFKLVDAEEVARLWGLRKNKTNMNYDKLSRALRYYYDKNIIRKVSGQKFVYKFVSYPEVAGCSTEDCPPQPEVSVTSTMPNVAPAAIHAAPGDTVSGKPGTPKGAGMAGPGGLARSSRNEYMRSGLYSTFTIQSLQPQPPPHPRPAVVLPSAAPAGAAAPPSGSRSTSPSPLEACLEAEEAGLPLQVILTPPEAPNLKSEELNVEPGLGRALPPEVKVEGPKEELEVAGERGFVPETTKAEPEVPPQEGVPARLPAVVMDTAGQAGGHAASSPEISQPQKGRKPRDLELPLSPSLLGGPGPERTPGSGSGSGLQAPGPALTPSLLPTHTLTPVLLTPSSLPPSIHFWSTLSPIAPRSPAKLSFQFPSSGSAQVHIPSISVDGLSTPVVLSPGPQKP
Summed up:
as §1

The target in a further assay is T3, GABPA (Homo sapiens, UniProt Q06546 1-454).
T3 sequence: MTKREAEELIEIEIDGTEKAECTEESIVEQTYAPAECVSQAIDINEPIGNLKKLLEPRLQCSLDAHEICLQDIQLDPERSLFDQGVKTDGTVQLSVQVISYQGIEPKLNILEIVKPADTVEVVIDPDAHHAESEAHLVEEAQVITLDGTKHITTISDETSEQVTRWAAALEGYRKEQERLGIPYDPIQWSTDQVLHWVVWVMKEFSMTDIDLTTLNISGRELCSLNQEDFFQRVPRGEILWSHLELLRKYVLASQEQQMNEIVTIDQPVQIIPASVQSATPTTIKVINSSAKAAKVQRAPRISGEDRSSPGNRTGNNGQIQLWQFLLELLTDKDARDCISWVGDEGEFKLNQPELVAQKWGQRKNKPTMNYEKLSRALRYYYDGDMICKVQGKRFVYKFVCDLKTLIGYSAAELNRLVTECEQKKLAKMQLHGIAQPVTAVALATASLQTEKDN
In short, it runs like this: as §1

A further assay deals with T4, ERG (Homo sapiens, UniProt P11308 1-479).
T4 sequence: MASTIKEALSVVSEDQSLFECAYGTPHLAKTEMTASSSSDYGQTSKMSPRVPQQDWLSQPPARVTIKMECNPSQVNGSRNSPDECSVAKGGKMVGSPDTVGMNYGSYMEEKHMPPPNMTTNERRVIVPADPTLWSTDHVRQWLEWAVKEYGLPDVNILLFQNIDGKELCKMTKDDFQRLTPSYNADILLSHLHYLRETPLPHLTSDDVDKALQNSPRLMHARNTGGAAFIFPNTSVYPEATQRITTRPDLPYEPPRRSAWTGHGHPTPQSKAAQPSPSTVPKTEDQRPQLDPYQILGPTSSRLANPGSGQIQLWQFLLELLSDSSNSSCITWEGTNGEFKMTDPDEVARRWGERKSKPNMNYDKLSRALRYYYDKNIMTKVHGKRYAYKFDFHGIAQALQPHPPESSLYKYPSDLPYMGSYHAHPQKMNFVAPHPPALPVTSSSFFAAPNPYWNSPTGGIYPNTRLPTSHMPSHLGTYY
Summed up: as §1

The target of another assay is ELF1 (Homo sapiens, UniProt P32519 1-619). In short, it runs like this:
as §1

Another assay concerns the target T5, EHF (Homo sapiens, UniProt Q9NZC4 1-300).
T5 sequence: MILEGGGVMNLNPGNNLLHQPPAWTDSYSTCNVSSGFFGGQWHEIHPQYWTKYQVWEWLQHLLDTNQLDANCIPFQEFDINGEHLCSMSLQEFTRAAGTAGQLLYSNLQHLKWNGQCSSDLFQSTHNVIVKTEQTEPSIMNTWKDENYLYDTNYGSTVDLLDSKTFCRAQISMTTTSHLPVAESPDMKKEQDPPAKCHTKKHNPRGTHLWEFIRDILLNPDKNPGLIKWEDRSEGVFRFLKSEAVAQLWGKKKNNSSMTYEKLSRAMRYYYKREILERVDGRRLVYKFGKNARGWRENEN
In short, it runs like this: as §1

The target of another assay is SPI1 (Homo sapiens, UniProt P17947 1-270). Summed up: as §1
A further assay addresses SPIB (Homo sapiens, UniProt Q01892 1-262). In short, it runs like this: as §1
For the next assay, the target named is T6, ELK3 (Homo sapiens, UniProt P41970 1-407).
T6 sequence: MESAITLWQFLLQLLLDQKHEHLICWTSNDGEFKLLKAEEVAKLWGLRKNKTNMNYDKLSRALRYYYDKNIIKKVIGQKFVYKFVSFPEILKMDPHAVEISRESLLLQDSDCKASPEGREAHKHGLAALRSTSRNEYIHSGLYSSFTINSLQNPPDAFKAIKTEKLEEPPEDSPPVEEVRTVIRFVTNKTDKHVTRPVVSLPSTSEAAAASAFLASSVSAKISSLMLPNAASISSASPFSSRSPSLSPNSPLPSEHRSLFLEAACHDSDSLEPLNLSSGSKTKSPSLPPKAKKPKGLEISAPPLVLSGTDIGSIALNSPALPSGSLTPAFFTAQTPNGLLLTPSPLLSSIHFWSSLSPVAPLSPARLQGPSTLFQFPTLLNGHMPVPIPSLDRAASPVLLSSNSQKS
Summed up:
as §1

In another assay the target is T7, FEV (Homo sapiens, UniProt Q99581 1-238).
T7 sequence: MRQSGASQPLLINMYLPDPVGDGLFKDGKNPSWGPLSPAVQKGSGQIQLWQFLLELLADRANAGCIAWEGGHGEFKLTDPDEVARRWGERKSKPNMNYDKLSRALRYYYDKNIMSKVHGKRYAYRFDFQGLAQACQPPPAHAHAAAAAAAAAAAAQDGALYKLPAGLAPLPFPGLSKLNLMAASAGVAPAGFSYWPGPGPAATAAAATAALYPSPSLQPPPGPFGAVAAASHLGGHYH
In short, it runs like this:
as §1

In another assay the target is ETV5 (Homo sapiens, UniProt P41161 1-510). Summed up:
as §1

A further assay addresses T8, SPIC (Homo sapiens, UniProt Q8N5J4 1-248).
T8 sequence: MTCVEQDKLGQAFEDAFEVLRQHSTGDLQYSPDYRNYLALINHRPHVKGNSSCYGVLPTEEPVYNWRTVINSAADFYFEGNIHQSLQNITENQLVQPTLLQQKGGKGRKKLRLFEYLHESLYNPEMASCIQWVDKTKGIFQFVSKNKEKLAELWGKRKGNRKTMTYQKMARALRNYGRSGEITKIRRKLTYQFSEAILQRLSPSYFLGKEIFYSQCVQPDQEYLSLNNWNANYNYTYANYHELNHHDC
In short, it runs like this:
as §1

In a further assay the target is ELF4 (Homo sapiens, UniProt Q99607 1-663). In short, it runs like this:
as §1

For another assay, the target named is T9, ELK4 (Homo sapiens, UniProt P28324-2 1-405).
T9 sequence: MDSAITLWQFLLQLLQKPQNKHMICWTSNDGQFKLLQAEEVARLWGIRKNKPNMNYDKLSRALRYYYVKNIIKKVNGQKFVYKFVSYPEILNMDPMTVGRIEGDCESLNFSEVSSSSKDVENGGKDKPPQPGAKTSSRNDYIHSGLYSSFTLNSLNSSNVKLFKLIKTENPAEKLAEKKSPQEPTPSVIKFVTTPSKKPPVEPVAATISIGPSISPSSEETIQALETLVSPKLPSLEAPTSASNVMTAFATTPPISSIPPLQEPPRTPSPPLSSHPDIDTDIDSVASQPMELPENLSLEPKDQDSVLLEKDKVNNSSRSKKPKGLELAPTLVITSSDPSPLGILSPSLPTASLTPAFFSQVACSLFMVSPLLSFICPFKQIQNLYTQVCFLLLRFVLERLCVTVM
In short, it runs like this: as §1

A further assay concerns the target T10, ETV2 (Homo sapiens, UniProt O00321 1-342).
T10 sequence: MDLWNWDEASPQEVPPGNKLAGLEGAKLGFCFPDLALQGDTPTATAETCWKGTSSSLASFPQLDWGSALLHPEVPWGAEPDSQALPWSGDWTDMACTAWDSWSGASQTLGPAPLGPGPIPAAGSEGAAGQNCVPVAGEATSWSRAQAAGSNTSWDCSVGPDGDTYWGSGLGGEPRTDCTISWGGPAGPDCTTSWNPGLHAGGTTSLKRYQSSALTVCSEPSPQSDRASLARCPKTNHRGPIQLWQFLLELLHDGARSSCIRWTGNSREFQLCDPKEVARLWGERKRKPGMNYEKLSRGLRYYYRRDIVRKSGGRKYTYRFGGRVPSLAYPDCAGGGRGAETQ
In short, it runs like this: as §1

For the next assay, the target named is T11, ELF3 (Homo sapiens, UniProt P78545 1-371).
T11 sequence: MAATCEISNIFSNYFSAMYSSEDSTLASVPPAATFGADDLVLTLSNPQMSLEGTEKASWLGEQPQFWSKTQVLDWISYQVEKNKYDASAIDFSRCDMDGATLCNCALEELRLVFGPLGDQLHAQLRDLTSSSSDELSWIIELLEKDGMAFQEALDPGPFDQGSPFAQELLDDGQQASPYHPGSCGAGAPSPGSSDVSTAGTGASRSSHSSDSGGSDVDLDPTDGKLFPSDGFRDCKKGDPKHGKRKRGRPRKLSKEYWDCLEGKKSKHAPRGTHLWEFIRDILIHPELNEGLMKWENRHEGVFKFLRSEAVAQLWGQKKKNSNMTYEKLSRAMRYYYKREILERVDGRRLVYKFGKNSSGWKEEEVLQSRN
Summed up:
as §1

The next assay has as its target ETV1 (Homo sapiens, UniProt P50549 1-477). Summed up: as §1

ETV1, sequence (P50549 whole entry): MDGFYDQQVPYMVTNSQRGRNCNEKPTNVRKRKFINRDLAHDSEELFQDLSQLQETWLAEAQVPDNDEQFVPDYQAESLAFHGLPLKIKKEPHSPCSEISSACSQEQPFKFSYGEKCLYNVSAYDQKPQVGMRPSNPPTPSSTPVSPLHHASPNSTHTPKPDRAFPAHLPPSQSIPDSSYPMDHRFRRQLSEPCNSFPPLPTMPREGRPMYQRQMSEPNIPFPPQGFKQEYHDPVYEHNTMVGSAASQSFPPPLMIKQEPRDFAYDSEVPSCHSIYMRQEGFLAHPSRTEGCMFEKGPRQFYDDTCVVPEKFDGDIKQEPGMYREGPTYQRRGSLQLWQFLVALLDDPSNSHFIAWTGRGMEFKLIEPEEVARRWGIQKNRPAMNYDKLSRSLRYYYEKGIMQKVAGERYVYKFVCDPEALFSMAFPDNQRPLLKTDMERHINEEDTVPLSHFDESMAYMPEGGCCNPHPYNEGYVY
ELF4, sequence (Q99607 whole entry): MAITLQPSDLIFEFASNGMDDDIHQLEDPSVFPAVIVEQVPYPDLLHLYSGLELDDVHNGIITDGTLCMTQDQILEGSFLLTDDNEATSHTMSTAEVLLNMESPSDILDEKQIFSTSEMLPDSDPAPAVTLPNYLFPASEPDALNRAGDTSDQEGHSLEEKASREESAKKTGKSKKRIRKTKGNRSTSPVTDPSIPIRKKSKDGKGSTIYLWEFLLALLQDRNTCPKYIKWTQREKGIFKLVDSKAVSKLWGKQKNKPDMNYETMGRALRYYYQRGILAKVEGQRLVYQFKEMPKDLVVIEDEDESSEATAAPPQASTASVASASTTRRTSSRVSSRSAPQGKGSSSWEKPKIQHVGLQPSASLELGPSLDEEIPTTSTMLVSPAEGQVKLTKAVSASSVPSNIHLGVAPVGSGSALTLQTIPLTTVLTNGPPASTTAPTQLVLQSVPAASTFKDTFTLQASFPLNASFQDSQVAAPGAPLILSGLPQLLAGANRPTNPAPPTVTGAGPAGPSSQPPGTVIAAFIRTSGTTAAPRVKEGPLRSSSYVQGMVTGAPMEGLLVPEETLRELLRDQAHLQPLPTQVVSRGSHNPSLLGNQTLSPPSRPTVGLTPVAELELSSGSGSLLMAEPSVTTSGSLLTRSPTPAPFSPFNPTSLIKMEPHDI
SPIB, sequence (Q01892 whole entry): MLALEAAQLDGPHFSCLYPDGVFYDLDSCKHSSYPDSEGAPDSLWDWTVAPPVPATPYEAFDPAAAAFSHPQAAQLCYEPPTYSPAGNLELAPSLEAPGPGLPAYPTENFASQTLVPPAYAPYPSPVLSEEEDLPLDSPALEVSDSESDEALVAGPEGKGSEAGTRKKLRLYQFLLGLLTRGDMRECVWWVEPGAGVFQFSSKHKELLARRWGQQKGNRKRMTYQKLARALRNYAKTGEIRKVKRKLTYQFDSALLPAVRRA
ELF1, sequence (P32519 whole entry): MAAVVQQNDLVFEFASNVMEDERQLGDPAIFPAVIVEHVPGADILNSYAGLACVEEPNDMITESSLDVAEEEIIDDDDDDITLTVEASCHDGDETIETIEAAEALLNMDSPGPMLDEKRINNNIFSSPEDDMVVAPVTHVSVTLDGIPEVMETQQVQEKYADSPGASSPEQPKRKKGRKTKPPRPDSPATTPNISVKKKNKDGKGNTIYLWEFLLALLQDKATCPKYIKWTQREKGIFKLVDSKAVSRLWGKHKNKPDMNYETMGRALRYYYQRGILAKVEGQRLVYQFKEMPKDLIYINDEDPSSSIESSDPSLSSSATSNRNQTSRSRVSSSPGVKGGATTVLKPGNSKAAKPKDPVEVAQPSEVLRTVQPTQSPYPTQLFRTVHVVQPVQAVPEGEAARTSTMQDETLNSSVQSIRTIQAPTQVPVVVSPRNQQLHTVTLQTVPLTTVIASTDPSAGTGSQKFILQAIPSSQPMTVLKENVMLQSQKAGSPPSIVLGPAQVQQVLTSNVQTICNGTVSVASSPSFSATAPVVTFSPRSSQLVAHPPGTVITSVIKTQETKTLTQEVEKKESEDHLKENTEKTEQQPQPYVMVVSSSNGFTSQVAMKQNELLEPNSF
ETV5, sequence (P41161 whole entry): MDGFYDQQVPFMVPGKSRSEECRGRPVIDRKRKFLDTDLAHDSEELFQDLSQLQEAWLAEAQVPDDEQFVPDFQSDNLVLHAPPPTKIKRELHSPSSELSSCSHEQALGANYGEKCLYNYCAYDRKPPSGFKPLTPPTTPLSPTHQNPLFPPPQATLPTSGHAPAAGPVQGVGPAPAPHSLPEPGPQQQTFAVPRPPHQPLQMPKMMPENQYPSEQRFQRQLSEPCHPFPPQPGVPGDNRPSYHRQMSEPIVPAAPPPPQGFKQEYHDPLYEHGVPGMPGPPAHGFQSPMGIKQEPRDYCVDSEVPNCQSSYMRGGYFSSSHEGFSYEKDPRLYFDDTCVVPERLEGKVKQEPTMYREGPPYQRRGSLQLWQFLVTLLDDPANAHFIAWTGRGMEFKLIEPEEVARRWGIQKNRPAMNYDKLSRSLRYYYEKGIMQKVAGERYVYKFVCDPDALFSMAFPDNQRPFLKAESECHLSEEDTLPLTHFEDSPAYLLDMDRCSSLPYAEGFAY

For the sequence CCCACC, the binding signal in the assay with FLI1 is 1.17 fold enrichment (6-mer frequency, TF over GST control); with ELK1 it was 1.26 fold enrichment (6-mer frequency, TF over GST control); with GABPA, 1.11 fold enrichment (6-mer frequency, TF over GST control); with ERG, 1.15 fold enrichment (6-mer frequency, TF over GST control); in the assay with ELF1, 1.15 fold enrichment (6-mer frequency, TF over GST control); with EHF, 1.2 fold enrichment (6-mer frequency, TF over GST control). Moreover, the binding signal with SPI1 is 1.18 fold enrichment (6-mer frequency, TF over GST control); in the assay with SPIB it was 1.13 fold enrichment (6-mer frequency, TF over GST control); in the assay with ELK3, 1.16 fold enrichment (6-mer frequency, TF over GST control); with FEV, 1.17 fold enrichment (6-mer frequency, TF over GST control); in the assay with ETV5, 1.16 fold enrichment (6-mer frequency, TF over GST control); with SPIC, 1.21 fold enrichment (6-mer frequency, TF over GST control). The binding signal in the assay with ELF4 is 1.19 fold enrichment (6-mer frequency, TF over GST control); in the assay with ELK4, 1.26 fold enrichment (6-mer frequency, TF over GST control); with ETV2, 1.15 fold enrichment (6-mer frequency, TF over GST control); in the assay with ELF3, 1.41 fold enrichment (6-mer frequency, TF over GST control); with ETV1, 1.14 fold enrichment (6-mer frequency, TF over GST control).
Regarding ACATTG, the binding signal with FLI1 was 1.24 fold enrichment (6-mer frequency, TF over GST control); with ELK1, 1.11 fold enrichment (6-mer frequency, TF over GST control); with GABPA it was 1.17 fold enrichment (6-mer frequency, TF over GST control); with ERG, 1.07 fold enrichment (6-mer frequency, TF over GST control); in the assay with ELF1, 1.13 fold enrichment (6-mer frequency, TF over GST control); with EHF it was 1.17 fold enrichment (6-mer frequency, TF over GST control). In addition, the binding signal was 1.04 fold enrichment (6-mer frequency, TF over GST control) with SPI1; 1.16 fold enrichment (6-mer frequency, TF over GST control) with SPIB; 1.11 fold enrichment (6-mer frequency, TF over GST control) in the assay with ELK3; 1.12 fold enrichment (6-mer frequency, TF over GST control) in the assay with FEV; 1.09 fold enrichment (6-mer frequency, TF over GST control) with ETV5; 1.18 fold enrichment (6-mer frequency, TF over GST control) with SPIC. Further, the binding signal with ELF4 is 1.12 fold enrichment (6-mer frequency, TF over GST control); with ELK4, 1.19 fold enrichment (6-mer frequency, TF over GST control); with ETV2 it was 1.09 fold enrichment (6-mer frequency, TF over GST control); with ELF3, 1.25 fold enrichment (6-mer frequency, TF over GST control); with ETV1, 1.19 fold enrichment (6-mer frequency, TF over GST control).
